These results are taken from PubChem BioAssay AID1745850 (National Center for Advancing Translational Sciences (NCATS), 2022).

The whole screen tested about 2,100 compounds, of which about 260 (12%) were called active. Roughly 58% stayed inconclusive and do not appear here. The call rests on the fitted dose curve; in most records, active means well fitted cell-killing curve with a large enough effect; inconclusive means small, poorly fitted or top-dose-only effect, or effect the other way; inactive means flat fitted curve, though single readings scatter. This is one part of the list. A call without a number means that no potency is given here.
Potency means the concentration at half of the fitted maximal effect.

The assay in a line: Viability Counterscreen for Confirmatory qHTS for Inhibitors of ATXN expression. Further: nearly all actives have a fitted effect of over 50% in size. Conditions: HEK-293 ATXN2-luc cells viability, CellTiter-Fluor, 24 h. The procedure, abridged: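 Cells with an ATXN2-luciferase reporter were dosed in a dilution series for 24 h at 37 degrees C. Viability was read first with Gly-Phe-AFC at 25 uM final (fluorescence, ex 405/em 540), then SteadyGlo luminescence. Medium-only wells defined 100% inhibition.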
Take `COc1cc2ccnc(Cc3cccc(OC)c3OC)c2cc1OC`: the Potency result is “inactive”.

With `COc1cccc(NC(=O)/C=C/c2ccc(S(=O)(=O)N3CCOCC3)cc2)c1`, the Potency result was “inactive”.

For the compound `Cc1ccc(C(=O)N(C)CC(=O)Nc2ccc(Cl)c(C(F)(F)F)c2)cc1S(=O)(=O)N1CCCCC1`, the Potency is 25.1 µM (active).

As to `O=C(O)COc1ccc2oc3ccccc3c2c1`, the Potency entry is “inactive”.

For `Cc1ccc(S(=O)(=O)Nc2cc(Cl)c(O)c3ncccc23)cc1`, the Potency was 10 µM (active).

As to `CCCCOc1ccccc1NC(=O)c1scc2c1OCCO2`, the Potency entry was “inactive”.

On to `Cc1ccc2nc(-c3ccccc3)nn2c1`, for which the Potency entry is “inactive”.

Take `CCOc1ccccc1NC(=O)CCCc1nc2ccccc2c(=O)[nH]1`: the Potency result was “inactive”.

As for `O=C1/C(=C\c2cc(Cl)c(O)c(Cl)c2)SC(=S)N1Cc1ccccc1`, the Potency is 15.8 µM (active).

In the case of `COc1ccc(CN2CCCN(S(=O)(=O)c3ccc(Br)cc3)CC2)cc1`, the Potency entry is “inactive”.

Regarding `CCCCC/C=C/C1=CC(=O)C[C@H](c2ccc(OC)c(OC)c2)C1`, the Potency result is “inactive”.

As to `COc1cc(C)c(C(=O)CC(=O)c2c(C)cc(OC)cc2C)c(C)c1`, the Potency result is “inactive”.

As for `Fc1ccc2[nH]c3c(NCc4ccccc4)ncnc3c2c1`, the Potency result was “inactive”.

Turning to `Cc1ccc(Cl)cc1-c1ccc(C=Nc2ccc(N3CCOCC3)cc2)o1`, the Potency entry is “inactive”.

Regarding `O=C(Nc1nc(NC(=O)c2ccco2)n(-c2ccccc2)n1)c1ccccc1`, the Potency is 22.4 µM (active).

Take `Cc1cc(C)cc(NC(=O)/C(C#N)=C/c2cn(CC(=O)NCc3ccco3)c3ccccc23)c1`: the Potency result is “inactive”.

In the case of `CNc1ccc(Br)cc(C(=O)/C=C/c2ccc3c(c2)OCO3)c1=O`, the Potency result was “inactive”.

`CCCCn1c(/C=N/Nc2nc3ccccc3[nH]2)nc2ccccc21`: the Potency result is “inactive”.

On to `COc1ccc([C@@]2(C(C)C)ON(c3ccccc3C(F)(F)F)C2=O)cc1`, for which the Potency entry was “inactive”.

As for `O=C(N/N=C/c1cc(Br)cc(Br)c1O)c1cccc(N2CCCC2=O)c1`, the Potency entry was “inactive”.

As for `CCN1C(=O)/C(=C/c2nc3ccccc3c(=O)n2-c2ccccc2)c2ccccc21`, the Potency was 25.1 µM (active).

Take `O=C(C1CCC(CNS(=O)(=O)c2cccs2)CC1)N1CCN(c2ccc(F)cc2)CC1` (stereo not given): the Potency entry was “inactive”.

For `C/C(=N\NC(=O)c1cc(-c2cccnc2)nc2ccccc12)c1ccc(O)cc1O`, the Potency is 11.2 µM (active).

Turning to `Cn1c2c(c(=O)[nH]c1=O)C(c1cccc(O)c1)C1=C(N2)c2ccccc2C1=O` (stereo not given), the Potency is 22.4 µM (active).

With `OCCN1CCN(C(=S)c2ccc(-c3ccccc3)cc2)CC1`, the Potency entry is “inactive”.

Regarding `COc1cccc(/C=N/Nc2nc3ccccc3n3cnnc23)c1O`, the Potency entry is “inactive”.

On to `Cc1ccc2nc3cc([N+](=O)[O-])cc([N+](=O)[O-])c3cc2c1`, for which the Potency was 17.8 µM (active).

As for `CC(=O)c1sc(NC(=O)c2cc(-c3ccccc3)nn2-c2ccccc2)nc1C`, the Potency entry is “inactive”.

For the compound `O=C(NNc1ccnc2cc(Cl)ccc12)C1CCCCC1`, the Potency result was “inactive”.

Turning to `NC(Cc1ccc(Cl)cc1)c1csc(Nc2nccc(C(F)(F)F)n2)n1` (stereo not given), the Potency is 28.2 µM (active).

As for `O=C(CN1C(=O)c2ccccc2S1(=O)=O)Nc1ncc(Cl)cc1Cl`, the Potency result was “inactive”.

For the compound `CCn1c(-c2ccc(C)cc2)nn(CC(=O)NCCc2ccccc2)c1=S`, the Potency entry is “inactive”.

Consider `C/C(=N\NC(=O)C(C)n1nc(C)c([N+](=O)[O-])c1C)c1ccccc1O` (stereo not given), for which the Potency result is “inactive”.

Regarding `O=c1c2c3c(sc2ncn1/N=C/c1ccc([N+](=O)[O-])o1)CCCC3`, the Potency was 3.55 µM (active).

Consider `Cc1ccc(CN2CC(C(=O)Nc3ncc(C)s3)CC2=O)cc1` (stereo not given), for which the Potency result is “inactive”.

With `O=C(/C=C\c1ccco1)Nc1nc(-c2ccc3ccccc3c2)cs1`, the Potency result was “inactive”.

Regarding `COc1ccc(OCc2cccc(C(=O)Nn3cc([N+](=O)[O-])cn3)c2)cc1`, the Potency result was “inactive”.

With `Cc1cc(C)n(CCC(=O)N/N=C/c2ccc(O)cc2O)n1`, the Potency entry was “inactive”.

In the case of `CCOC(=O)c1c(NC(=O)COC(=O)Cn2cnc3ccccc32)sc(C)c1C`, the Potency result was “inactive”.

As to `CCOC(=O)c1ccc(NC(=O)c2nc[nH]c2C(=O)N[C@H](C)c2ccccc2)cc1`, the Potency entry was “inactive”.

Regarding `O=C(Nc1nonc1-c1ccc(Cl)cc1)c1ccccc1`, the Potency entry was “inactive”.

As to `COc1cc2c(C(=O)N3CCOCC3)c(CSc3ccccc3)n(C)c2cc1Br`, the Potency entry was “inactive”.

Regarding `O=C1C=C(Nc2ccccc2O)c2ccccc2C1=O`, the Potency is 20 µM (active).

For `CC1CC2(C)Oc3ccccc3CC2C(C)C1CNCCCN(C)C` (stereo not given), the Potency was 25.1 µM (active).

Regarding `COc1ccc(-c2nnc(NC(=O)c3ccc(S(=O)(=O)N4COCC4(C)C)cc3)o2)cc1`, the Potency result was “inactive”.

Turning to `O=C(Nc1ccc[n+](CC(=O)c2cccc3ccccc23)c1)c1ccccc1`, the Potency was 3.16 µM (active).

`Cc1cc(OCCCCCn2ccnc2)cc(C)c1Cl`: the Potency result is “inactive”.

In the case of `CC1CC(C)CN(CCCNC(=O)c2cc3c(s2)-c2ccccc2OC3)C1` (stereo not given), the Potency entry was “inactive”.

For the compound `CCCCNCCCOc1cccc(Cl)c1Cl`, the Potency entry is “inactive”.

Consider `CCCCC(=O)N(C)c1c(CC)nc2c(OCc3ccc(Cl)cc3Cl)cccn12`, for which the Potency entry is “inactive”.

Consider `NC(N)=N/N=C/c1ccc2cccc(OCc3ccccc3)c2n1`, for which the Potency was 15.8 µM (active).

With `O=C(CCc1ccccc1)NNC(=O)c1cc(Cl)ccc1O`, the Potency entry is “inactive”.

As for `O=C1C(Cl)=C(N2CCC(C(=O)O)CC2)C(=O)c2ccccc21`, the Potency entry is “inactive”.

For `CC(NC1=CC(=O)c2cccnc2C1=O)C(O)c1ccccc1` (stereo not given), the Potency was 31.6 µM (active).

As for `Cc1ccccc1C(=O)/C(C#N)=N/Nc1c(C)n(C)n(-c2ccccc2)c1=O`, the Potency was 10 µM (active).

Regarding `CC(C)Nc1nc(NC(C)C)nc(N(C#N)CCOc2ccc(Cl)cc2Cl)n1`, the Potency result is “inactive”.

In the case of `O=C1CN(C(=O)c2c(F)cccc2F)C(c2ccc(F)cc2)c2cc(Br)ccc2N1` (stereo not given), the Potency result is “inactive”.

For the compound `O=C(C1CCC(CNS(=O)(=O)c2cccc3nsnc23)CC1)N1CC=C(c2ccccc2)CC1` (stereo not given), the Potency result was “inactive”.

Take `COc1ccc(Oc2c(Cl)cnn(-c3ccccc3)c2=O)cc1`: the Potency is 3.16 µM (active).

With `COc1cc(C(=O)N/N=C(\Cc2ncc[nH]2)c2ccccc2)cc(OC)c1OC`, the Potency result is “inactive”.

For `Cc1cc(Cl)c(C(=O)Nc2cccc(C(F)(F)F)c2)c(C)n1`, the Potency entry was “inactive”.

Regarding `S=C(NCc1ccc(Cl)cc1Cl)NC1CCCCC1`, the Potency result was “inactive”.

Take `Clc1ccc(CSc2ccc(-c3ccccn3)nn2)cc1`: the Potency entry is “inactive”.

Consider `Cc1ccc2[nH]c(O)c(N=NC(=O)C3CC3c3ccccc3)c2c1Br` (stereo not given), for which the Potency result was “inactive”.

With `O=C(C1CC(=O)N(c2ccc3c(c2)OCCO3)C1)N1CCN(c2ccccc2)CC1` (stereo not given), the Potency entry was “inactive”.

With `Cc1ccc(S(=O)(=O)c2c(N)n(CC3CCOC3)c3nc4ccccc4nc23)cc1` (stereo not given), the Potency result was “inactive”.

Turning to `CN(C)CCNC(=O)c1ccc(Cl)c2cc3ccccc3nc12`, the Potency is 10 µM (active).

Regarding `COc1ccc(-c2csc(NC(=O)c3ccccc3NS(=O)(=O)c3ccc(F)c(F)c3)n2)cc1`, the Potency was 5.62 µM (active).

On to `Cc1ccc(SCCC(=O)N/N=C/c2ccccc2O)cc1`, for which the Potency result is “inactive”.

`O=S(=O)(Nc1cccc2cccnc12)c1ccccc1`: the Potency was 1.78 µM (active).

Take `CSc1sc(C(=O)NN)c2c1C1(CCC2)SCCS1`: the Potency entry was “inactive”.

For `Cn1c(S(=O)(=O)c2ccc([N+](=O)[O-])cc2)nc(Br)c1Br`, the Potency entry is “inactive”.

Consider `C=CCN(C(=O)CSc1nc2c(sc3ccccc32)c(=O)n1CCN(CC)CC)c1ccccc1`, for which the Potency was 25.1 µM (active).

For the compound `Cc1cnc(NC(=O)C2CC(=O)N(c3cccc(Cl)c3)C2)s1` (stereo not given), the Potency result was “inactive”.

For `C=CCOc1ccc(CNc2ccc3[nH]c(=O)[nH]c3c2)cc1OC`, the Potency result was “inactive”.

In the case of `Cc1cc(C)c2nc(NNC(=O)c3ccc(S(=O)(=O)N4CC(C)CC(C)C4)cc3)sc2c1` (stereo not given), the Potency was 11.2 µM (active).

Take `O=C1C=CCC(/C=C/c2ccccc2)O1` (stereo not given): the Potency was 20 µM (active).

In the case of `Cc1ccc(S(=O)(=O)c2nc(S(C)(=O)=O)sc2N2CCCCC2C)cc1` (stereo not given), the Potency result was “inactive”.

Turning to `CC(C(=O)c1ccc(-c2ccccc2)cc1)[n+]1cccc(NC(=O)c2ccccc2)c1` (stereo not given), the Potency result was “inactive”.

Turning to `CCc1ccc(C(O)c2ncc(-c3cccc(C(F)(F)F)c3)[nH]2)cc1` (stereo not given), the Potency entry was “inactive”.

As to `CCCCC(=O)OCC(=O)C1(O)Cc2c(O)c3c(c(O)c2C(OC2CC(NC(=O)C(F)(F)F)C(O)C(C)O2)C1)C(=O)c1c(OC)cccc1C3=O` (stereo not given), the Potency is 15.8 µM (active).

As to `COc1ccc2c(c1)[nH]c1c(=O)n(/N=C/C3C(C)C=C(C)CC3C)c(=O)[nH]c12` (stereo not given), the Potency was 20 µM (active).

With `CC(C)C[C@H](N)c1cn([C@@H](CCCCN)C(=O)N2CCNCC2)nn1`, the Potency entry is “inactive”.

For `O=C(c1ccco1)N1CCN(c2ncnc3scc(-c4cccs4)c23)CC1`, the Potency result was “inactive”.

Regarding `N#Cc1nc(COc2ccc(-c3ccccc3)cc2)oc1NCc1cccnc1`, the Potency entry is “inactive”.

For the compound `COc1ccc(N2C3=C(CC4=C2CC(C)(C)CC4=O)C(=O)CC(C)(C)C3)cc1`, the Potency result was “inactive”.

`O=[N+]([O-])c1ccc(O)c(/C=N\N=C2c3ccccc3-c3ccccc32)c1`: the Potency is 12.6 µM (active).

With `CC(C)(C)NCC(=Cc1ccccc1)C(=O)c1ccccc1`, the Potency is 3.55 µM (active).

In the case of `Cc1nn(-c2ccccc2)c2nc(-c3cccs3)cc(C(=O)NN)c12`, the Potency entry was “inactive”.

Take `O=C(CSc1nnc(-c2ccccc2)o1)Nc1ccccc1F`: the Potency entry is “inactive”.

As to `CN1C/C(=C/c2cccnc2)C(=O)/C(=C/c2cccnc2)C1`, the Potency entry was “inactive”.

As for `OC[C@@H]1CN(Cc2ccc(-c3ccccc3)cc2)C[C@H](n2cnc3c(Nc4ccccc4)ncnc32)O1`, the Potency was 20 µM (active).

With `CCn1cc(C(=O)NCc2cccc(F)c2)c(=O)c2cc(F)c(N3CCN(C(=O)c4ccco4)CC3)cc21`, the Potency was 22.4 µM (active).

Turning to `COc1ccc(/C=C2\CN(Cc3ccccc3)C/C(=C\c3ccc(OC)c(O)c3)C2=O)cc1O`, the Potency was 12.6 µM (active).

Regarding `COc1ccc(CNC(=O)CSc2nc(-c3ccccc3)cc(-c3cccs3)c2C#N)cc1`, the Potency entry was “inactive”.

For `COc1cc(Br)cc(/C=N/NC(=O)Cc2ccccc2)c1O`, the Potency result is “inactive”.

Turning to `COc1ccc(CN(C)C(=O)c2cccc(NC(=O)CC3SC(N4CCCCC4)=NC3=O)c2)c(OC)c1` (stereo not given), the Potency was 35.5 µM (active).

For the compound `CCCCCn1c(=N)n(CC(O)COc2ccccc2OC)c2ccccc21` (stereo not given), the Potency was 3.98 µM (active).

For the compound `COc1ccc(Cn2c(O)c(/C=N/NC(=O)c3cccnc3)c3ccccc3c2=O)cc1`, the Potency entry was “inactive”.

As for `O=C(CN1CCN(C(=O)c2ccc(-c3nc4ccccc4s3)o2)CC1)Nc1ccccc1Cl`, the Potency was 3.55 µM (active).
